Where “and” joins values, the source holds several entries; their conditions need not be identical. Equal values may be shown once. Results filed as inconclusive are left out. Calls of active or inactive are those of the source.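 How the source made its calls, unless noted: active means normalized viability below 100% at a tested concentration; inactive means the rest.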
Assays:
[1] = viability loss in pontine glioma line – cell-based, SU-DIPG-XVII, MIPE5.0, CellTiter-Glo, qHTS, dose response (AID 1347060; cut-off not given, nearly all actives have AC50 up to about 26 µM;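 further: cells exposed to compound for 48 hours before viability readout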); conditions: CellTiter-Glo ATP luminescence
[2] = viability loss in pontine glioma line – cell-based, JHH-DIPG-1, MIPE4.0, CellTiter-Glo, qHTS, dose response (AID 1347062; cut-off not given, nearly all actives have AC50 up to about 27 µM;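 on AC50: cells exposed to compound for two days before readout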); conditions: JHH-DIPG-1 viability, CellTiter-Glo ATP luminescence
[3] = viability loss in pontine glioma line – cell-based, SU-DIPG-IV, MIPE4.0, CellTiter-Glo, qHTS, dose response (AID 1347063; cut-off not given, nearly all actives have AC50 up to about 30 µM;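 further: compound exposure lasted 48 hours before the viability readout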); conditions: CellTiter-Glo ATP luminescence
[4] = viability loss in pontine glioma line – cell-based, SU-DIPG-XIII, MIPE5.0, CellTiter-Glo, qHTS, dose response (AID 1347064; cut-off not given, nearly all actives have AC50 up to about 23 µM;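 on AC50: cells exposed to compound for 48 hours before the viability read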); conditions: CellTiter-Glo ATP luminescence
[5] = viability loss in pontine glioma line – cell-based, SU-DIPG-XXV, MIPE5.0, CellTiter-Glo, qHTS, dose response (AID 1347065; cut-off not given, nearly all actives have AC50 up to about 26 µM;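 further: cells exposed to compound for 48 hours before ATP readout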); conditions: CellTiter-Glo ATP luminescence
[6] = JHH-DIPG-1 glioma cell viability, MIPE5.0 library, CellTiter-Glo luminescence, qHTS (AID 1347067; cut-off not given, nearly all actives have AC50 up to about 26 µM;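 further: cells exposed to compound for 48 hours before readout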); conditions: JHH-DIPG-1 glioma viability, CellTiter-Glo ATP luminescence
[7] = viability loss with induced miR-34 in A549 – imaging, A549 dox-inducible miR-34, nuclei and caspase counts, primary screen (AID 1347080;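 active means compounds whose cell count with miR-34 switched on is under 0.7 times the count with it off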); conditions: A549 miR-34 inducible, Hoechst nuclei count, 48 h
[8] = MELAS cybrid and Rieske KO viability enhancers – cell-based, MELAS cybrids, Rieske KO mouse fibroblasts, CellTiter-Glo, primary screen (AID 1508586;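 active means mean z-score across replicates of 1.96 or higher in either the MELAS or the Rieske mutant cell line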;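 further: z relative to plate mean and SD of compound and empty wells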); conditions: low glucose
[9] = growth inhibition, single agent or in combination, cell-based, chromothripsis tumors, cisplatin or BGB combos (AID 1671449; in the data active means inhibition above about 80%;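 further: cells exposed for 96 hours; 0% = vehicle DMSO and 100% = killing by high DMSO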); conditions: LFS_MB_P medulloblastoma cells
[10] = growth inhibition, single agent and combos, cell-based, chromothripsis tumors, cisplatin or BGB combos (AID 1671450; in the data active means inhibition above about 80%;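 further: cells exposed to compound for four days; 0% = vehicle DMSO and 100% = cell killing by high DMSO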); conditions: HDN33 neuroblastoma cells, stronger effect = higher value
[11] = growth inhibition, single agents and combos, ICB984, cell-based, cisplatin or BGB combos, synergistic combos for chromothripsis tumors (AID 1671451; call rule not given here;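 further: cells exposed for 96 hours before readout; 0% = vehicle DMSO and 100% = killing by high DMSO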); conditions: ICB984 medulloblastoma cells, drug combinations, stronger effect = higher value
[12] = growth inhibition, single agents and combos, HTB85, cell-based, BGB or cisplatin IC20 combos, synergistic combos for chromothripsis tumors (AID 1671453; in the data active means inhibition above about 80%;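 further: cells exposed for 96 hours before readout; 0% = vehicle DMSO and 100% = high DMSO killing control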); conditions: HTB85 osteosarcoma cells, drug combinations, stronger effect = higher value
[13] = growth inhibition, MDA-MB-436, cell-based, BGB or cisplatin combos, synergistic combos for chromothripsis tumors (AID 1671458; call rule not given here;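 further: cells exposed for 96 hours; 0% = vehicle DMSO and 100% = killing by high DMSO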); conditions: MDA-MB-436 breast carcinoma growth inhibition, drug combinations, stronger effect = higher value
[14] = BT084 cell growth, single and combined drugs, ICGC_MB145, cisplatin and BGB IC40 combos (AID 1671461; in the data active means inhibition above about 80%;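 further: cells exposed to drugs for 96 hours; 0% = vehicle DMSO and 100% = high DMSO full killing control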); conditions: BT084 medulloblastoma cells, drug combinations, stronger effect = higher value
[15] = growth inhibition of DIPG cells – cell-based, MIPE5.0 library, qHTS (AID 1347068; cut-off not given, nearly all actives have IC50 up to about 30 µM;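 on IC50: cells exposed to compound for 48 hours before viability readout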); conditions: SU-DIPG-XXV viability
[16] = growth inhibition of DIPG cells – cell-based, MIPE4.0 library, CellTiter-Glo luminescence, qHTS (AID 1347066; cut-off not given, nearly all actives have AC50 up to about 30 µM;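 further: cells exposed to compound for 48 hours before readout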); conditions: SU-DIPG-VI viability, CellTiter-Glo ATP luminescence
[17] = drug combination growth inhibition, ovarian cancer – cell-based, oncology-focused library, rucaparib conditional, profiling panel (AID 1508598); conditions: patient-derived ovarian cancer cells, CellTiter-Glo viability, 144 h, stronger effect = lower value
[18] = stronger effect = lower value, cell number ratio, induced over uninduced
[19] = measured here: relative caspase fold change +Dox/-Dox
[20] = measured here: total cells with miR-34 induction, stronger effect = lower value
[21] = measured here: total cells without miR-34 induction
[22] = MELAS cybrid survival, CellTiter-Glo 48 h, stronger effect = higher value
[23] = Rieske KO mouse fibroblast survival, CellTiter-Glo 72 h

CN(C)c1ccc(C(=O)NCCCCCCC(=O)NO)cc1
AC50 [1]: 1.48 µM (active) | AC50 [2]: 0.743 µM (active) | AC50 [3]: 1.05 µM (active) | AC50 [4]: 0.934 µM (active) | AC50 [5]: 0.934 µM (active) | AC50 [6]: 1.18 µM (active) | fold change [7, 18]: 0.925 (inactive) and 1.16 (inactive) | fold change [7, 19]: 1.2 and 1.01 | cell count [7, 20]: 3030 and 2210 | cell count [7, 21]: 3270 and 1910 | z-score [8, 22]: 1.18 (inactive) | z-score [8, 23]: 0.973 | inhibition ([9]; at 0.5 µM, stronger effect = higher value): -18.1% (inactive) | inhibition ([9]; measured here: combination with BGB IC20, at 0.005 µM): -25.6% | inhibition ([9]; measured here: combination with BGB IC40, at 0.005 µM): -22.1% | inhibition ([9]; measured here: combination with BGB IC40, at 0.05 µM): -25.8% | inhibition ([9]; measured here: combination with cisplatin, at 0.5 µM, stronger effect = higher value): -23.5% | inhibition ([9]; measured here: combination with cisplatin, at 5 µM, stronger effect = higher value): 107% | inhibition ([10]; BGB combo, at 5 µM): 97.7% | inhibition ([10]; at 0.5 µM): 36.1% (inactive) | inhibition ([10]; cisplatin combo, at 5 µM): 99.4% | inhibition ([10]; measured here: with BGB IC20 combination, at 0.5 µM): 24.9% | inhibition ([10]; measured here: with cisplatin IC20 combination, at 0.5 µM): 50.9% | inhibition ([10]; single agent, at 5 µM): 99.1% | inhibition ([11]; BGB IC20 combo, at 0.005 µM): 6.17% | inhibition ([11]; BGB IC40 combo, at 0.005 µM): 7.19% | inhibition ([11]; BGB IC40 combo, at 0.05 µM): 87.6% | inhibition ([11]; at 0.5 µM): -20.5% (inactive) | inhibition ([11]; cisplatin combo, at 0.05 µM): 87.3% | inhibition ([11]; cisplatin combo, at 0.5 µM): -6.9% | inhibition ([11]; cisplatin combo, at 5 µM): -44.2% | inhibition ([11]; measured here: 5 uM single agent, at 5 µM): -34.3% | inhibition ([12]; at 0.5 µM): 28.6% (inactive) | inhibition ([12]; measured here: with BGB IC20, at 0.5 µM): 18.8% | inhibition ([12]; measured here: with BGB IC20, at 5 µM): 95.5% | inhibition ([12]; measured here: with cisplatin IC20, at 0.5 µM): 33.4% | inhibition ([12]; measured here: with cisplatin IC20, at 5 µM): 99.7% | inhibition ([12]; single agent, at 5 µM): 97.7% | inhibition ([13]; at 0.5 µM): 5.27% (inactive) | inhibition ([13]; measured here: BGB combination, at 0.5 µM): -2.54% | inhibition ([13]; measured here: BGB combination, at 5 µM): 46.7% | inhibition ([13]; measured here: cisplatin combination, at 0.5 µM): -2.21% | inhibition ([13]; measured here: cisplatin combination, at 5 µM): 47.8% | inhibition ([14]; at 0.5 µM): 27.2% (inactive) | inhibition ([14]; cisplatin combination, at 0.5 µM): 48.8% | inhibition ([14]; cisplatin combination, at 5 µM): 101% | inhibition ([14]; measured here: BGB IC40 combination 0.05 uM, at 0.05 µM): 2.96% | inhibition ([14]; single agent, at 5 µM): 104%

COc1ccc(-c2oc3c(CC=C(C)C)c(O)cc(O)c3c(=O)c2O)cc1
AC50 [1]: 20.9 µM (active) | outcome [2]: inactive | outcome [3]: inactive | AC50 [4]: 16.6 µM (active) | AC50 [5]: 18.6 µM (active) | outcome [15]: inactive

CC1(C)Cc2c(-c3ccccc3)c(-c3ccc(Cl)cc3)c(CC(=O)O)n2C1
AC50 [1]: 26.3 µM (active) | outcome [2]: inactive | AC50 [3]: 18.7 µM (active) | outcome [4]: inactive | outcome [15]: inactive | fold change [7, 18]: 0.932 (inactive) | fold change [7, 19]: 1.58 | cell count [7, 20]: 5140 | cell count [7, 21]: 5520 | z-score [8, 22]: -0.384 (inactive) | z-score [8, 23]: 1.11

CN1CCCN(C(=O)c2cccc(-c3ccc(/C=C4/C(=O)Nc5ccc(Cl)cc54)o3)c2)CC1
AC50 [1]: 8.33 µM (active) | AC50 [2]: 20.9 µM (active) | AC50 [3]: 9.35 µM (active) | AC50 [4]: 7.42 µM (active) | AC50 [5]: 10.5 µM (active) | AC50 [16]: 10.5 µM (active) | AC50 [6]: 2.35 µM (active) | IC50 [15]: 29.5 µM (active) | viability ([17]; at 0.000305 µM, OCI-C5x cells, with rucaparib 10 µM, 100% = cells with rucaparib alone): 101% (inactive) | viability ([17]; at 0.000305 µM, OCI-C5x cells, without rucaparib): 96.5% (active) | viability ([17]; at 0.000305 µM, OCI-P5x cells, with rucaparib 20 µM, 100% = cells with rucaparib alone): 105% (inactive) | viability ([17]; at 0.000305 µM, OCI-P5x cells, without rucaparib): 105% (inactive) | viability ([17]; at 0.00122 µM, OCI-C5x cells, with rucaparib 10 µM, 100% = cells with rucaparib alone): 103% (inactive) | viability ([17]; at 0.00122 µM, OCI-C5x cells, without rucaparib): 102% (inactive) | viability ([17]; at 0.00122 µM, OCI-P5x cells, with rucaparib 20 µM, 100% = cells with rucaparib alone): 107% (inactive) | viability ([17]; at 0.00122 µM, OCI-P5x cells, without rucaparib): 103% (inactive) | viability ([17]; at 0.00488 µM, OCI-C5x cells, with rucaparib 10 µM, 100% = cells with rucaparib alone): 99.3% (active) | viability ([17]; at 0.00488 µM, OCI-C5x cells, without rucaparib): 104% (inactive) | viability ([17]; at 0.00488 µM, OCI-P5x cells, with rucaparib 20 µM, 100% = cells with rucaparib alone): 106% (inactive) | viability ([17]; at 0.00488 µM, OCI-P5x cells, without rucaparib): 106% (inactive) | viability ([17]; at 0.0195 µM, OCI-C5x cells, with rucaparib 10 µM, 100% = cells with rucaparib alone): 90.6% (active) | viability ([17]; at 0.0195 µM, OCI-C5x cells, without rucaparib): 99.3% (active) | viability ([17]; at 0.0195 µM, OCI-P5x cells, with rucaparib 20 µM, 100% = cells with rucaparib alone): 97.1% (active) | viability ([17]; at 0.0195 µM, OCI-P5x cells, without rucaparib): 103% (inactive) | viability ([17]; at 0.0781 µM, OCI-C5x cells, with rucaparib 10 µM, 100% = cells with rucaparib alone): 108% (inactive) | viability ([17]; at 0.0781 µM, OCI-C5x cells, without rucaparib): 107% (inactive) | viability ([17]; at 0.0781 µM, OCI-P5x cells, with rucaparib 20 µM, 100% = cells with rucaparib alone): 109% (inactive) | viability ([17]; at 0.0781 µM, OCI-P5x cells, without rucaparib): 102% (inactive) | viability ([17]; at 0.313 µM, OCI-C5x cells, with rucaparib 10 µM, 100% = cells with rucaparib alone): 105% (inactive) | viability ([17]; at 0.313 µM, OCI-C5x cells, without rucaparib): 111% (inactive) | viability ([17]; at 0.313 µM, OCI-P5x cells, with rucaparib 20 µM, 100% = cells with rucaparib alone): 100% (active) | viability ([17]; at 0.313 µM, OCI-P5x cells, without rucaparib): 94.8% (active) | viability ([17]; at 1.25 µM, OCI-C5x cells, with rucaparib 10 µM, 100% = cells with rucaparib alone): 98% (active) | viability ([17]; at 1.25 µM, OCI-C5x cells, without rucaparib): 96.2% (active) | viability ([17]; at 1.25 µM, OCI-P5x cells, with rucaparib 20 µM, 100% = cells with rucaparib alone): 95.1% (active) | viability ([17]; at 1.25 µM, OCI-P5x cells, without rucaparib): 93.4% (active) | viability ([17]; at 5 µM, OCI-C5x cells, with rucaparib 10 µM, 100% = cells with rucaparib alone): 2.49% (active) | viability ([17]; at 5 µM, OCI-C5x cells, without rucaparib): 2.79% (active) | viability ([17]; at 5 µM, OCI-P5x cells, with rucaparib 20 µM, 100% = cells with rucaparib alone): 1.66% (active) | viability ([17]; at 5 µM, OCI-P5x cells, without rucaparib): 1.82% (active)

Source: PubChem BioAssay
